# In the library only some 5.7% were active in any assay of this set; here they are far more common.
# D3 ag = agonists of human D3 dopamine receptor; AID 652048; P35462; actives 0.58% (n = 410,000); D3R DiscoveRx beta-arrestin cells, luminescence, 90 min; max activation, %; in the data active means max activation above about 30%; further: 0% is about no effect
#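 Agonist mode: compounds and dopamine controls were applied to plated cells for 90 min at 37 degrees C after an overnight attachment at 1500 cells/well. Luminescent read-out followed 30 - 60 minutes at room temperature with DiscoveRx detection reagent.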
# GLP-1R inv ag = inverse agonists of human GLP-1 receptor. P43220. Potency, µM (doses to about 38.3 µM), for inactives: at the top dose activity change, negative = inhibition, hits mostly inhibitors. actives 1.6% (n = 410,000). HEK293 GLP-1R CRE-luciferase, luminescence, 24 h; GLP-1R form is constitutively active. AID 624417; further: potency means the concentration at half of the fitted maximal effect; on the % scale 0 is the no-effect control and ±100 the full control effect; nearly all actives have a fitted effect of over 55% in size
# Target sequence (P43220 whole entry, looked up): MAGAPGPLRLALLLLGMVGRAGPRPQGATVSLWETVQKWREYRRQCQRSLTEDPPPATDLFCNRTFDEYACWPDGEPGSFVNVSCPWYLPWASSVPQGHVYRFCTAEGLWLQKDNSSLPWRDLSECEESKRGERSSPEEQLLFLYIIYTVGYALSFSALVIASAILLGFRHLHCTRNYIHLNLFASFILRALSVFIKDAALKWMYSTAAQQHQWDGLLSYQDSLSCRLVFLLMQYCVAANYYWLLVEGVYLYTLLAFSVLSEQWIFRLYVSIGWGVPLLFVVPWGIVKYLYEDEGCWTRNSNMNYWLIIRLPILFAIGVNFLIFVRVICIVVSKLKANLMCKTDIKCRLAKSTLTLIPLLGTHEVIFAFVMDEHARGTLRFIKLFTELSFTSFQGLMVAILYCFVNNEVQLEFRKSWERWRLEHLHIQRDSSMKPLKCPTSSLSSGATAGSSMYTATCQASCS
#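 HEK293 cells stably co-expressing a cAMP-responsive luciferase reporter and constitutively active GLP-1R were seeded, incubated 12 h, then exposed to compounds for 24 h at 37 C. Luminescence was read 12 min after detection reagent; inverse agonists lower signal.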
# DRD3 antagonist = D3 dopamine receptor (human) antagonism; P35462; actives 2.5% (n = 360,000); AID 652054; D3R cells, DiscoveRx beta-arrestin luminescence, antagonist mode; stronger effect = lower value; max response, negative = inhibition, %; in the data active means max response below about -50%; inconclusive means no clear call, values can overlap the other calls; further: on the % scale 0 is the no-effect control and ±100 the full control effect
#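 Cells plated overnight at 1500 cells/well, then exposed to library compounds with dopamine controls for 90 minutes at 37 degrees C. DiscoveRx reagent added for 30–60 minutes at room temperature; luminescence read, quantitative HTS format.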
# GLP1R ag = GLP-1 receptor (human) agonism. Potency, µM (titrated, usually from 45.6 µM), inactives show at the top dose activation, most hits filed as activators. HEK293 GLP-1R CRE-luciferase, luminescence, 4-6 h; cells express a hypersensitive GLP-1R form. AID 624172. actives 0.007% (n = 380,000). P43220; further: potency means the concentration at half of the fitted maximal effect; % of control where 0% means no effect
# HEK293 tox = cytotoxicity counter-screen for GLP-1 receptor inverse agonists | HEK293 cAMP-luciferase reporter cells, luminescence, 24 h | Potency, µM (top dose mostly 38.3 µM), inactives show top-dose activity change, negative = inhibition, usual class: inhibitors | actives 0.13% (n = 410,000);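 further: loss of luciferase light is scored as toxicity; potency means the concentration at half of the fitted maximal effect; on the % scale 0 is the no-effect control and ±100 the full control effect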
#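 Luminescence readout: signal drop marks cytotoxicity. Plated cells grew 12 h at 37 °C, 5% CO2, received 23 nL compound for 24 h, then got luciferase reagent, read after 12 min at RT.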
# ClpP mod = qHTS Assay for Activators of ClpP; ATP-dependent Clp protease proteolytic subunit (Bacillus subtilis (strain 168)), P80244; purified B. subtilis ClpP, FRET peptide cleavage, 20 min; Potency, µM (series often up to 57.5 µM), inactives show at the top dose activity change, negative = active; actives 1.9% (n = 340,000); AID 651965, 2013; active means well fitted falling curve with a large enough effect; inconclusive means small, poorly fitted or top-dose-only effect; inactive means no such curve, though single readings can be large or run the other way; further: potency means the concentration at half of the fitted maximal effect; the source files actives as falling curves though it sought activators and does not explain the sign; nearly all actives have a fitted effect of over 65% in size
# Target sequence (P80244 whole entry, looked up): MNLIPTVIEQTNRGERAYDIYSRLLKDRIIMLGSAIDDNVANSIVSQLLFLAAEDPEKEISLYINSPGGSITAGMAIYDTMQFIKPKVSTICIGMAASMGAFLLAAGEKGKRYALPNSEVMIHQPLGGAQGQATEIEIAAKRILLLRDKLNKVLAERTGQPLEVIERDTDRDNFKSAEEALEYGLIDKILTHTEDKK
#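 ClpP 10 microg/mL final, pH 8 Tris/KCl buffer with BSA, glycerol, Tween-20; compound pinned in; FRET-FV substrate; RT 20 min; Ex320/Em430; ΔFRET vs ADEP 5.8 microM, DMSO, no enzyme.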
# Numbers without * were called inactive; ? = inconclusive; . = not tested or not shown; ! = not active in a repeat; [ ] = another dose, or the depositor's remark. Unless noted, the call rests on the fitted dose curve; in most records, active means well fitted curve in the direction sought with a large enough effect; inconclusive means small, poorly fitted or top-dose-only effect, or another doubt; inactive means no such curve, though single readings can be large; an effect the other way counts as inactive or inconclusive.
SMILES,D3 ag,GLP-1R inv ag,DRD3 antagonist,GLP1R ag,HEK293 tox,ClpP mod
CC1(C)C(/C=C/C=C/C=C/C=C2\N(CCCCS(=O)(=O)O)c3ccc4ccccc4c3C2(C)C)=[N+](CCCCS(=O)(=O)[O-])c2ccc3ccccc3c21,6,-8%,?,10%,-23%,3%
CCCCn1c(=O)c(Cc2ccccc2)c(O)c2ccccc21,-2,0%,10,0%,12%,14µM*
CN(C)C(CNC(=O)c1cccc(S(=O)(=O)N2CCN(c3ccccc3)CC2)c1)c1ccccc1 (stereo unspecified),-25,?,-71*,2%,4%,-1%
COc1ccccc1N1CCN(CC(=O)Nc2ccc3c(c2)OCCO3)CC1,-17,-22%,-27,-1%,0%,-2%
Cc1cccc(S(=O)(=O)NC(=O)C2(C)CCN2C(=O)Cc2ccccc2)c1 (stereo unspecified),7,8%,4,-6%,-1%,3%
O=C(NCC(c1ccco1)S(=O)(=O)c1ccc(Cl)cc1)c1ccc(C(F)(F)F)cc1 (stereo unspecified),7,?,.,.,7%,-1%
CCCC(c1nnnn1CC1CCCO1)N1CCN(c2cc(Cl)ccc2C)CC1 (stereo unspecified),-3,8.9µM*,-5,20%,-12%,3%
C=CCNCCOCCOc1ccc(Cl)cc1C(C)(C)C,-20,?,-58*,-2%,-25%,1%
Cc1cc2nc(-c3ccc(SCC(=O)N4CCOCC4)nc3)[nH]c2cc1C,19,?,34,-17%,?,3.2µM*
COc1ccc(CN2CCC(C)CC2)cc1OCc1ccccc1,-25,?,-89*,7%,8%,-1%
COC(=O)Cc1ccc(OC2(C)CCN(Cc3csc4ccccc34)C2)cc1 (stereo unspecified),-25,?,-86*,-7%,-12%,-2%
C=Cc1c(C)c2cc3[nH]c(cc4nc(cc5nc(cc1[nH]2)C(C)=C5CCC(=O)O)C(CCC(=O)O)=C4C)c(C)c3C=C,36*!,4%,4,?,?,1%
c1ccc(Cn2nnnc2C(c2ccccc2)N2CCN(Cc3ccncc3)CC2)cc1 (stereo unspecified),.,.,.,.,.,2%
CCc1nnc(NC(=O)c2nc(S(=O)(=O)Cc3ccccc3)ncc2Cl)s1,-9,?,0,-7%,-3%,.
Cn1c(=O)[nH]c2cc(-c3noc(-c4ccc(C#N)cc4)n3)ccc21,3,22%,.,-1%,-7%,-8%
O=C(NCCSCc1ccc(Cl)cc1Cl)c1ccc(CN2CCOCC2)cc1,-8,10µM*,-26,1%,2%,2%
O=S(=O)(NCCc1csc(-c2ccc(F)cc2)n1)c1ccc(Cl)cc1,-17,11µM*,.,.,-4%,-13%
Cc1nc(C)c(C(=O)Nc2ncc([N+](=O)[O-])s2)o1,-1,4µM*,-9,-3%,-7%,.
CCOc1ccc(NC(=O)Cn2c(=O)n(CC3CCC(C(=O)NCCc4ccccc4)CC3)c(=O)c3ccccc32)cc1 (stereo unspecified),4,-15%,.,1%,0%,2%
COc1ccc(-c2ccc(C(=O)Nc3cc(OC)c(OC)c(OC)c3)c3occc23)c(C)c1,5,-16%,5,-2%,-21%,?
Cc1nn(C)c(C)c1NC(=O)c1cc2nc(-c3ccco3)cc(C(F)(F)F)n2n1,5,46%,9,25%,-21%,.
O=C(Nc1cccc(OC(F)(F)F)c1)[C@@H]1O[C@H](CO)[C@H](O)[C@H](O)[C@H]1O,2,20%,28,3%,0%,-1%
S=C(NNc1cccc(Cl)c1)NC1CCCCC1,-10,10µM*,-17,9%,?,.
Cc1ccc(NC(=O)CSc2nc3nccnc3c(=O)n2CCc2c[nH]c3ccccc23)cc1C,-3,2%,.,.,3%,0%
Cc1cccc(N2CC(C)Cn3c2nc2c3c(=O)n(CC(=O)O)c(=O)n2C)c1 (stereo unspecified),-13,20%,.,0%,-2%,-7%
SMILES,D3 ag,GLP-1R inv ag,DRD3 antagonist,GLP1R ag,HEK293 tox,ClpP mod
O=C(Sc1n[nH]c(=O)[nH]c1=O)c1ccccc1,-11,24%,28,-2%,-11%,2%
CC(C(=O)Nc1ccc2c(c1)OCO2)N(C)CC(=O)Nc1ccc(Cl)cc1 (stereo unspecified),-12,?,?,8%,-15%,4%
COc1ccc(Cl)cc1NC(=O)NCCN1CCCCC1,-14,?,?,-4%,-5%,.
CCC1CCc2sc(C(=O)NCc3ccccn3)cc2C1 (stereo unspecified),-1,?,-8,2%,-26%,-4%
CCOC(=O)c1c(C(F)(F)C(F)(F)C(F)(F)C(F)(F)F)n[nH]c1C,-3,10µM*,6,-1%,?,1%
COc1cc2cc(CN(CCN3CCCC3)C(=O)Nc3ccc(F)cc3)c(=O)[nH]c2cc1OC,-13,-3%,7,-3%,-9%,14µM*
O=C(CCS(=O)(=O)c1ccc(Cl)cc1)N1CCN(c2ccc(F)cc2)CC1,23,-27%,5,0%,3%,-4%
O=S(=O)(Nc1ccccc1-c1ccccc1)c1ccccc1,-3,6.3µM*,-2,12%,2%,.
O=C(c1cccc(F)c1)N1CCC(N2CCOCC2)CC1,8,13%,0,0%,0%,14µM*
CCOc1cc(CNCc2cccs2)cc(Br)c1OCC,-13,10µM*,-18,14%,-10%,-1%
O=C(CN1CCN(c2ccccc2)CC1)Nc1ccccc1Cl,6,-25%,0,-5%,1%,-1%
COC(=O)c1cc2c(ccn2-c2ccc(F)cc2)n1C(C)C,0,6%,9,3%,-16%,?
COC(=O)/C=C1\S/C(=N/NC(=O)c2ccccc2)NC1=O,-2,0%,-65*,1%,-16%,1%
CCOc1ccc(NC(=O)Cn2cc(C(=O)c3ccc(F)cc3)c(=O)c3cc4c(cc32)OCO4)cc1,-13,7%,.,.,1%,-4%
Cc1sc2ncnc(N3CCCCC3)c2c1C,8,51%,30,5%,2%,5%
Cc1nn(CCC(=O)NNC(=S)Nc2ccc(F)cc2)c(C)c1[N+](=O)[O-],2,0%,-77*,0%,-6%,-1%
Cc1cc(Cl)ccc1NNC(=O)CCc1ccccc1,1,4.5µM*,9,-2%,9%,1%

# Source: PubChem BioAssay (National Center for Advancing Translational Sciences (NCATS))
